Screening data as filed in PubChem BioAssay.
GDH-TPI inh: GDH-TPI coupled enzyme inhibition counter-screen | GDH-TPI coupled enzyme counterscreen, NADH absorbance | inhibition, % at 4.8 µM | hit rate 1.2% among 360,000; in the data active = inhibition above about 30%;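 note: 0% = DMSO wells and 100% = wells lacking the enzyme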
BoNT-A LC inh2: BoNT A light chain protease inhibition. AID 588499. multiplex microsphere protease substrate cleavage, flow cytometry. inhibition, % at 10 µM. hit rate 0.17% among 360,000; note: plate controls were buffer without enzyme for full effect and enzyme alone for no effect
Bead autofluor: counter-screen for toxin protease inhibitors: compound fluorescence; hit rate 3.1% among 360,000; fluorescence intensity (test concentration not listed); AID 624483; compound autofluorescence counterscreen, microsphere flow cytometry; active compounds read high; in the data active = fluorescence intensity above about 16000; inconclusive = no clear call, values can overlap the other calls
Anthrax LF inh2: inhibitors of Bacillus anthracis lethal factor protease; P15917; multiplex microsphere protease cleavage assay, LF; inhibition, % at 10 µM; hit rate 0.12% among 360,000; AID 588501; note: plate controls were buffer without enzyme for full effect and enzyme alone for no effect
Mtb FBA inh: Mtb fructose-bisphosphate aldolase inhibition. purified M. tuberculosis FBA, fluorescence read-out. P9WQA3. hit rate 2.3% among 360,000. inhibition, % at 1 µM. AID 588726; in the data active = inhibition above about 27%;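 note: 0% = vehicle and 100% = reference inhibitor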
Target sequence (P9WQA3 whole entry, looked up): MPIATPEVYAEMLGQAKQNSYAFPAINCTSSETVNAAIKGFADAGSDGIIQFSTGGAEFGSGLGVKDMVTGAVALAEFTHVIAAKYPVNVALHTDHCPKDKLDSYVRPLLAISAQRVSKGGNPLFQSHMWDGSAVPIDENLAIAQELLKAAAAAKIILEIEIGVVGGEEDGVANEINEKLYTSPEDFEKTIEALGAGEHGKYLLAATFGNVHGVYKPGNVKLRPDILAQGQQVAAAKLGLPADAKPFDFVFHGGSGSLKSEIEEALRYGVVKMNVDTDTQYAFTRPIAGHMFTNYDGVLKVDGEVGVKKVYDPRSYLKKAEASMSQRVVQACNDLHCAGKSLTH
BoNT-F LC inh: blocks Botulinum neurotoxin F light chain protease. Multiplex microsphere protease cleavage assay, flow cytometry. hit rate 0.22% among 360,000. inhibition, % at 10 µM; in the data active = inhibition above about 35%, passing the limit was not always enough; inconclusive = no clear call, values can overlap the other calls; note: plate controls were buffer without enzyme for full effect and enzyme alone for no effect
Numbers without * were called inactive; ? = inconclusive; / = no result shown; ! = not confirmed by another sample. An excerpt weighted towards active compounds, which were near 6.7% of everything screened. Cut-off read from the data, not from the text of the source, unless noted: active = inhibition above about 30%; inconclusive = no clear call, values can overlap the other calls; inactive = below that.

SMILES	GDH-TPI inh	BoNT-A LC inh2	Bead autofluor	Anthrax LF inh2	Mtb FBA inh	BoNT-F LC inh
COc1ccc(NC(=O)c2cc(-c3cc(C)cs3)[nH]n2)cc1OC	8.0	-0.4	3938	-4.7	-1.4	-7.1
Cc1ccc(C)c(NC(=O)CCN2CCc3ccccc3C2)c1	-0.6	0.2	3697	1.9	0.6	0.4
COc1cc(/C=N/NC(=O)c2cc(-c3ccccc3OC(C)C)nc3ccccc23)ccc1O	39.8*	-0.3	2147	-2.3	-2.8	-4.4
CC(/C=C/c1ccco1)=N/NC(=O)c1ccccc1Cl	32.3*	1.5	9439	-7.5	-0.9	0.2
COc1ccc(OC)c(C(=O)NC(CC(N)=O)c2ccc(NCC3CC3)c([N+](=O)[O-])c2)c1 (stereo unspecified)	3.6	-1.0	4007	-2.2	2.5	-10.0
O=c1cc(O)c2c(=O)n(-c3ccccc3)c3c(c2o1)CCCCC3	32.1*	1.1	10039	-1.7	2.4	12.9
CCCCCn1c(SCc2ccncc2)nc2cc(C(=O)NCc3ccco3)ccc2c1=O	8.9	?	19744*	-8.7	-0.5	2.3
Cn1c(=O)c2c(-c3ccccc3)n(-c3ccccc3)cc2n(C)c1=O	9.0	0.0	3866	-10.0	4.5	-2.1
CNS(=O)(=O)c1ccc(NC(=O)c2cnn3c(C(F)F)cc(-c4ccccc4)nc23)cc1	2.2	-1.6	3223	-2.2	0.6	-6.6
O=c1[nH]c2cccnc2n1Cc1ccco1	-14.0	?	21423*	0.3	-5.7	-4.5
COc1cc(CN2CCC(C(=O)N3CCN(c4ccccc4F)CC3)CC2)ccc1O	10.8	0.5	23648*	-2.5	0.0	1.6
CCS(=O)(=O)Nc1ccc(C2=NN(C(=O)c3ccco3)C(c3ccc(C)cc3)C2)cc1 (stereo unspecified)	24.1	?	16946*	-13.2	3.1	-1.6
COC(=O)c1[nH]c2cccc(OC)c2c1NC(=O)CN1CC(C)OC(C)C1 (stereo unspecified)	-2.2	-0.1	5541	-7.1	10.7	-6.0
CCn1c(C)nc2cc(C(=O)NNS(=O)(=O)c3c(C)c(C)cc(C)c3C)ccc21	1.3	-0.1	24040*	-0.6	-0.3	2.2
Cc1ccc(C(=O)n2cnnc2N)cc1	4.1	?	21599*	0.5	-1.5	-6.0
CCOc1ccccc1Nc1ncnc2ccc(Br)cc12	6.7	-11.2	4224	-3.6	2.1	?
CC1CN(C2CCN(C(=O)c3ccccc3)CC2)CC(C)O1 (stereo unspecified)	10.9	-0.3	16799*	-2.2	-2.9	1.1
COc1cc(NC(=O)Cn2c(-c3cncs3)nc3ccccc32)cc(OC)c1OC	12.4	?	21248*	-2.1	-0.1	2.4
NS(=O)(=O)c1ccc2nc(NC(=O)c3ccc(Br)o3)sc2c1	24.2	0.2	4213	-4.9	9.8	0.3
O=C(NCc1ccc2c(c1)OCO2)c1cnc2n(c1=O)CCS2	16.0	0.4	4535	-4.1	2.2	6.7
CCCCN(C)CCC(=O)Nc1ccc2c(c1)CCC2	-4.9	0.0	3874	-0.6	1.1	1.9
CN1OC(Cn2cc(C#N)c(=O)n(C)c2=O)CC1c1ccccc1 (stereo unspecified)	0.6	-0.4	3483	-10.6	7.2	-1.1
CCOc1ccccc1Oc1c(C)oc2cc(OC(=O)c3ccco3)ccc2c1=O	11.7	-1.0	7619	-2.4	16.8	-14.1
Cc1cnn(CCC(=O)NNC(=S)NCC(C)C)c1	2.2	-0.9	3437	-2.0	-2.2	-7.9
Cc1ncc(CO)c2c1Oc1nc(-c3ccccc3)nc(SCC(=O)N3CCCCC3)c1C2	5.0	1.3	5796	1.5	2.8	-3.2
SMILES	GDH-TPI inh	BoNT-A LC inh2	Bead autofluor	Anthrax LF inh2	Mtb FBA inh	BoNT-F LC inh
O=C(NCC(c1cccs1)N1CCOCC1)C1CCN(S(=O)(=O)c2cccc(C(F)(F)F)c2)CC1 (stereo unspecified)	3.5	1.6	5726	-3.7	5.5	-1.7
CCCC(=O)Nc1cc(-c2nc3ncccc3o2)ccc1Cl	5.1	3.0	3191	-11.6	5.9	-25.6
O=C(c1ccc(F)cc1)N1CCC(N2CCOCC2)CC1	15.8	-0.6	4684	-1.8	3.3	-12.5
CCC1=C(OC(=O)N(CC)CC)N2C(=O)OC(=NCCOC)[C@]2(Cc2ccccc2)[C@H]2C1=CC[C@H]1C(=O)NC(=O)[C@H]12	-3.5	0.1	3652	-8.1	-1.2	-7.5
O=C1C2CSCN2C(=O)CN1CCCN1CCN(C(c2ccccc2)c2ccccc2)CC1 (stereo unspecified)	-4.7	0.6	2335	-1.0	0.8	-9.7
CC1CCN(C(=O)CSc2nc(N)c3c4c(sc3n2)CN(C)CC4)CC1	11.0	3.8	?	-3.9	30.9*	-7.4
COc1ccc(OC)c(/C=N/NC(=O)c2cc3c(OC)c(OC)ccc3[nH]2)c1	35.0*	0.0	2248	-1.9	1.4	-0.7
Cn1nccc1C(=O)OCC(=O)Nc1nc(-c2ccccc2)cs1	6.5	?	22484*	0.1	-3.4	0.6
FC(F)(F)c1cc(Sc2ccccc2)nc(-c2ccccn2)n1	5.3	-0.1	16298*	-2.0	-2.6	-2.1
COc1ccccc1N1CCN(c2nc3c(C)cccn3c(=O)c2C=O)CC1	8.1	?	20185*	-1.3	-2.5	2.3
CC(=O)c1ccc(N2CCN(S(=O)(=O)c3ccc4c(c3)CC(C)N4C(=O)C3CC3)CC2)cc1 (stereo unspecified)	7.8	-1.1	5318	2.1	-1.9	3.4
Cc1ccc2c(c1)N(CC(=O)NCc1ccco1)C(=O)CO2	15.0	-1.7	7286	0.2	-4.3	-4.1
COC(=O)CN(n1cnnc1)S(=O)(=O)c1ccccc1	2.5	1.5	22038*	-5.5	-0.7	3.8
Nc1cc(Cl)nc(N/N=C/c2c(O)ccc3ccccc23)n1	14.3	4.3	1846	-0.6	0.1	-18.9
N#Cc1cccc(C(c2nnnn2C2CCCC2)N2CCC(Cc3ccccc3)CC2)c1 (stereo unspecified)	5.0	-1.3	5535	-1.5	4.6	-2.1
COc1ccc(OC(=O)CCCN2C(=O)c3ccccc3C2=O)cc1	5.0	-2.6	24000*	-4.1	-2.1	-3.0
Cn1c(CN2CCN(CCO)CC2)c(C#N)c2ccccc21	30.6*	3.7	4715	1.2	2.8	?
Cc1ccc(Nc2c(-c3ccc(N4CCOCC4)cc3)nc3ncccn23)cc1	31.0*	-0.4	4263	0.2	2.8	4.5
COc1cc(/C=N/NC(=O)c2cc(-c3ccco3)nc3ccccc23)cc(OC)c1O	46.8*	-1.2	4720	-7.7	-1.9	-11.6
COc1ccc2ccccc2c1CN1CCN(Cc2ccccc2)CC1	8.7	-0.7	5884	-7.2	2.4	-6.3
O=c1cc(CN2CCN(S(=O)(=O)c3cccc(Cl)c3)CC2)c2ccc(O)cc2o1	0.6	/	/	/	118.2*	/
O=C(CCNC(=O)c1ccc(Br)o1)NCc1ccccc1Cl	-1.4	0.9	9771	1.0	-1.0	1.9
CCOC(=O)C1CCN(C(=O)Cn2cc(C(=O)c3ccco3)c3ccccc32)CC1	12.6	-1.6	11178	-2.3	-0.6	-9.8
COCc1cc(C)nc2sc(C(=O)Nc3nccs3)c(N)c12	25.5	-0.2	6249	3.3	2.7	-6.1
COc1ccccc1-c1nnc(SCc2nc3ccccc3[nH]2)n1C	4.1	2.0	11093	1.5	3.3	1.8
CC1=CCC(C(=O)O)(C(=O)N/N=C/c2cccs2)C(c2ccc([N+](=O)[O-])cc2)C1 (stereo unspecified)	17.3	2.8	21132*	-5.2	1.0	4.2
O=C(CN1CCOCC1)Nc1ccc(-c2nc3ccccc3[nH]2)cc1	14.0	-1.6	23886*	0.3	3.7	-5.4
